Assay results from the supplement of paper PMC6331611.
± gives the standard deviation of the averaged measurements. The full ranking holds about 1,600 compounds; the median of “normalized intracellular growth (luminescence, IQM-normalized) in RAW264.7 macrophages” is about 1, and the lowest 2% start at about 0.43. What follows is part of a selection rich in the lowest values, with near analogues and random picks from the rest.

Tested on: Salmonella enterica serovar Typhimurium SL1344
Experiment: normalized intracellular growth (luminescence, IQM-normalized) in RAW264.7 macrophages (fraction of plate interquartile mean); higher = more bacterial growth (less inhibition)
Conditions: 10 µM

SMILES | normalized intracellular growth (time point: T3 (3 h)) | normalized intracellular growth (time point: Tfinal (~6 h))
CCC(=O)O[C@H]1[C@H](O[C@@H]2[C@@H](C)[C@H](O[C@H]3C[C@@](C)(OC)[C@@H](O)[C@H](C)O3)[C@@H](C)C(=O)O[C@H](CC)[C@@](C)(O)[C@H](O)[C@@H](C)C(=O)[C@H](C)C[C@@]2(C)O)O[C@H](C)C[C@@H]1N(C)C | 0.792 ± 0.092 | 0.901 ± 0.065
OC[C@H]1O[C@@H](O[C@H]2[C@H](O)[C@@H](O)C(O)O[C@@H]2CO)[C@H](O)[C@@H](O)[C@H]1O (stereo partly drawn) | 1.05 ± 0.022 | 1.04 ± 0.026
CN1CCN(c2c(F)cc3c(=O)c(C(=O)O)cn4c3c2SCC4)CC1 | 0.982 ± 0.061 | 0.095 ± 0.094
O=C(O)c1cc(O)c2c(c1)[C@H]([C@H]1c3cc(C(=O)O)cc(O)c3C(=O)c3c(O[C@@H]4O[C@H](CO)[C@@H](O)[C@H](O)[C@H]4O)cccc31)c1cccc(O[C@@H]3O[C@H](CO)[C@@H](O)[C@H](O)[C@H]3O)c1C2=O | 0.957 ± 0.08 | 0.961 ± 0.026
CC(C(=O)O)c1ccc(CC2CCCC2=O)cc1 (stereo not drawn) | 1.05 ± 0.055 | 1.06 ± 0.064
Nc1ccc(S(N)(=O)=O)cc1 | 0.9673 ± 0.006 | 1.07 ± 0.1
C1CNCCN1 | 0.991 ± 0.091 | 0.655 ± 0.077
CCCCc1nc(Cl)c(CO)n1Cc1ccc(-c2ccccc2-c2nnn[nH]2)cc1 | 0.909 ± 0.056 | 0.215 ± 0.0058
Cc1nnc(SCC2=C(C(=O)O)N3C(=O)[C@@H](NC(=O)Cn4cnnn4)[C@H]3SC2)s1 | 1.09 ± 0.087 | 1.2 ± 0.074
CC1=C(C(=O)O)N2C(=O)[C@@H](NC(=O)[C@H](N)c3ccccc3)[C@H]2SC1 | 1.017 ± 0.0017 | 1.07 ± 0.1
CC1=C(C/C=C(\C)CCC[C@H](C)CCC[C@H](C)CCCC(C)C)C(=O)c2ccccc2C1=O | 0.968 ± 0.067 | 1.08 ± 0.064
CC1CCc2c(N3CCC(O)CC3)c(F)cc3c(=O)c(C(=O)O)cn1c23 (stereo not drawn) | 0.894 ± 0.051 | 0.0538 ± 0.029
C[C@H]1O[C@@H](O[C@H]2[C@@H](O)C[C@H](O[C@H]3[C@@H](O)C[C@H](O[C@H]4CC[C@@]5(C)[C@H](CC[C@@H]6[C@@H]5CC[C@]5(C)[C@@H](C7=CC(=O)OC7)CC[C@]65O)C4)O[C@@H]3C)O[C@@H]2C)C[C@H](O)[C@@H]1O | 1.03 ± 0.042 | 1.08 ± 0.087
Nc1ncn([C@@H]2O[C@H](CO)[C@@H](O)[C@H]2O)c(=O)n1 | 0.951 ± 0.029 | 0.154 ± 0.087
COC(=O)/C=C/C(=O)OC | 0.935 ± 0.047 | 0.937 ± 0.028
CCCCCCCCCCCCCCCC(=O)OC[C@@H](NC(=O)C(Cl)Cl)[C@H](O)c1ccc([N+](=O)[O-])cc1 | 1.04 ± 0.037 | 0.822 ± 0.14
CN1CC(=O)N2[C@H](c3ccc4c(c3)OCO4)c3[nH]c4ccccc4c3C[C@@H]2C1=O | 1.06 ± 0.072 | 0.783 ± 0.27
C[C@H]1[C@H](OC(=O)CCC(=O)O)O[C@@H]2O[C@@]3(C)CC[C@H]4[C@H](C)CC[C@@H]1[C@@]24OO3 | 0.899 ± 0.045 | 0.869 ± 0.028
COc1ccc(CN(CCN(C)C)c2ncccn2)cc1 | 1.1 ± 0.06 | 1.1 ± 0.093
CO/N=C(\C(=O)N[C@@H]1C(=O)N2C(C(=O)O)=C(CSC(=O)c3ccco3)CS[C@H]12)c1csc(N)n1 | 1 ± 0.029 | 0.0233 ± 0.0029

SMILES | normalized intracellular growth (time point: T3 (3 h)) | normalized intracellular growth (time point: Tfinal (~6 h))
NC(=O)c1cc[n+](CC2=C(C(=O)O)N3C(=O)[C@@H](NC(=O)[C@@H](c4ccccc4)S(=O)(=O)[O-])[C@H]3SC2)cc1 | 0.999 ± 0.056 | 1.05 ± 0.028
CC[C@H]1OC(=O)[C@H](C)[C@@H](O[C@H]2C[C@@](C)(OC)[C@@H](O)[C@H](C)O2)[C@H](C)[C@@H](O[C@@H]2O[C@H](C)C[C@H](N(C)C)[C@H]2O)[C@](C)(O)C[C@@H](C)/C(=N\OCOCCOC)[C@H](C)[C@@H](O)[C@]1(C)O | 1.06 ± 0.03 | 0.825 ± 0.42
CC(C)C[C@@H]1NC(=O)[C@H](CCCN)NC(=O)[C@H](C(C)C)NC(=O)[C@H](Cc2ccc(O)cc2)N[C@@H](CCC(=O)O)C(=O)N[C@@H](CC(N)=O)C(=O)[C@@H](Cc2ccccc2)NC(=O)[C@H](Cc2ccccc2)NC(=O)[C@@H]2CCCN2C(=O)[C@@H](Cc2ccccc2)NC1=O | 0.95 ± 0.055 | 1 ± 0.064
CCN(CC)CCOc1ccc2c(c1)C(=O)c1cc(OCCN(CC)CC)ccc1-2 | 1 ± 0.035 | 1 ± 0.021
Nc1nc(/C(=C/CC(=O)O)C(=O)N[C@@H]2C(=O)N3C(C(=O)O)=CCS[C@H]23)cs1 | 0.951 ± 0.059 | 0.0259 ± 0.0032
CCOc1ccc(Cc2nccc3cc(OCC)c(OCC)cc23)cc1OCC | 0.925 ± 0.09 | 0.43 ± 0.11
NCCNCCNCCN | 0.972 ± 0.044 | 1.2 ± 0.037
Cc1ccc(S(=O)(=O)NCl)cc1 | 0.946 ± 0.021 | 0.902 ± 0.052
CC(=O)N[C@@H](CCC(N)=O)C(=O)O | 0.959 ± 0.023 | 0.942 ± 0.11
Cc1ncc(CSSCc2cnc(C)c(O)c2CO)c(CO)c1O | 0.943 ± 0.057 | 1.06 ± 0.015
OCC(S)CS (stereo not drawn) | 0.927 ± 0.011 | 1.03 ± 0.053
CCCCCCCCCCOc1cc2c(O)c(C(=O)OCC)cnc2cc1OCC | 0.942 ± 0.08 | 0.973 ± 0.13
CCC/C=C\C=C/C(=O)N[C@@H](CC(N)=O)C(=O)NC(CC(N)=O)C(=O)N[C@@H](C(=O)N[C@H](CCCN)C(=O)N[C@@H](C(=O)N[C@@H](C(=O)N[C@@H](C(=O)N[C@H](C(=O)N[C@@H](Cc1ccccc1)C(=O)N[C@H](CCCN)C(=O)NC(C(=O)N[C@H](C(=O)NC(C(=O)NCC(=O)N[C@@H](CC(C)C)C(=O)N[C@H](C)C(=O)NC(C(=O)O)C1CCC(O)C(Cl)C1)C1CCC(O)CC1)[C@H](C)O)C1CCC(O)CC1)[C@H](C)O)C1CCC(O)CC1)C1CCC(O)CC1)[C@H](C)O)C1CCC(O)CC1 (stereo partly drawn) [RAMOPLANIN [A2 shown; 2mM]] | 0.984 ± 0.051 | 1.17 ± 0.15
O=c1[nH]c(=O)c2ccccc2o1 | 0.963 ± 0.026 | 1.02 ± 0.078
O.O.O=C([O-])CN(CCN(CC(=O)[O-])CC(=O)O)CC(=O)O.[Na+].[Na+] | 0.978 ± 0.021 | 1.02 ± 0.013
COc1ccc(C(=O)c2ccccc2)c(O)c1 | 0.948 ± 0.07 | 0.417 ± 0.083
CCCc1nc(C(C)(C)O)c(C(=O)O)n1Cc1ccc(-c2ccccc2-c2nnn[nH]2)cc1 | 1.027 ± 0.0089 | 1.118 ± 0.0057
C[C@@H]1NC(=O)[C@@H](N)CNC(=O)[C@H](C2CCNC(=N)N2)NC(=O)/C(=C/NC(N)=O)NC(=O)[C@H](CNC(=O)CC(N)CCCN)NC1=O.N=C1NCC[C@H]([C@@H]2NC(=O)/C(=C/NC(N)=O)NC(=O)[C@H](CNC(=O)C[C@@H](N)CCCN)NC(=O)[C@H](CO)NC(=O)[C@@H](N)CNC2=O)N1 | 0.976 ± 0.016 | 0.966 ± 0.059
CC(=O)OCC1=C(C(=O)O)N2C(=O)[C@@H](NC(=O)Cc3cccs3)[C@H]2SC1 | 0.979 ± 0.037 | 1.01 ± 0.027
